Calls of active or inactive are those of the source. How the source made its calls: active means hit-call score of the fitted dose curve at least 0.9, where 1 is the maximum; inactive means score below 0.9.
Columns and labels:
[1] = target: Transcription factor E2F1 (Homo sapiens) (UniProt Q01094); test: ATG_E2F_CIS: Attagene CIS-FACTORIAL HepG2 Assay for human E2F Transcription Factor 1 (AID 2282935); details: HepG2 Attagene cis-reporter, E2F reporter RNA transcripts; actives raise or lower the signal
Chain of Transcription factor E2F1 (Homo sapiens) (Q01094 whole entry, looked up): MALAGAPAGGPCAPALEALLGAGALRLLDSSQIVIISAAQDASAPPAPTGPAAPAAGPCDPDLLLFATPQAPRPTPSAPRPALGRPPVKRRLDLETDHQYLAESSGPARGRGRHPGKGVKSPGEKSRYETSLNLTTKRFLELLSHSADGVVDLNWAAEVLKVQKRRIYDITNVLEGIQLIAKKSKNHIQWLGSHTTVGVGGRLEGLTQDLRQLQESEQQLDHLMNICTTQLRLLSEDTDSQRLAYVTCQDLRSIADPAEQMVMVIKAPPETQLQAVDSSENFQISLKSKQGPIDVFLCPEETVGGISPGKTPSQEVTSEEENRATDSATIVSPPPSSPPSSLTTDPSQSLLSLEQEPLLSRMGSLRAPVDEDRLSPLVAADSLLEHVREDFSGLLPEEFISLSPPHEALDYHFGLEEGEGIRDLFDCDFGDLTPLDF
Summary of the method: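 Measures reporter transcript levels via RT-PCR with capillary electrophoresis detection in HepG2 cells harboring cis-regulated reporter units; 24 h post-dose; bidirectional curve fitting with DMSO as baseline.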

[2] = ATG_E_Box_CIS: Attagene CIS-FACTORIAL HepG2 Assay for human Enhancer Box (E-box) (AID 2282936); details: HepG2 E-box cis-reporter transcription, actives raise or lower the signal
Summary of the method: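 First, HepG2 cells receive multiple cis-regulated reporter constructs by transient transfection. Next, chemicals are applied for 24 h. Finally, reporter mRNA is quantified via RT-PCR and capillary electrophoresis, with DMSO as baseline.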

[3] = ATG_M_61_CIS: Attagene CIS-FACTORIAL HepG2 Assay for M61 Transcription Factor (Internal Marker) (AID 2282937); details: HepG2 Attagene CIS-FACTORIAL M61 internal marker reporter; actives raise or lower the signal
Summary of the method: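 Transfect HepG2 with MRTUs; dose 24 h; isolate RNA; reverse-transcribe with DNase I treatment; PCR-amplify, FAM-label and cut with HpaI for 2 h at 37 C; resolve by CE. Bidirectional fitting against DMSO.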

[4] = ATG_EGR_CIS: Attagene CIS-FACTORIAL HepG2 Assay for human Early Growth Response 1 (EGR1) (AID 2282938); details: HepG2 Attagene CIS-FACTORIAL EGR reporter mRNA; actives raise or lower the signal
Summary of the method: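 After a 24 h treatment of transiently transfected HepG2 cells, total RNA was reverse-transcribed and reporter sequences PCR-amplified, labelled and run on capillary electrophoresis. Reporters sit under cis-regulatory promoters sensing endogenous factors.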

[5] = ATG_M_19_CIS: Attagene CIS-FACTORIAL HepG2 Assay for M19 Transcription Factor (Internal Marker) (AID 2282939); details: HepG2 Attagene CIS-FACTORIAL M19 internal marker reporter; actives raise or lower the signal
Summary of the method: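 Signals come from fluorescence of labelled reporter-specific PCR fragments resolved by capillary electrophoresis, following 24 h treatment of HepG2 cells transfected with cis-promoter reporter units; activity was fitted in both directions relative to DMSO.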

[6] = ATG_ERE_CIS: Attagene CIS-FACTORIAL HepG2 Assay for Estrogen Response Element (ERE) (AID 2282940); details: HepG2 ERE cis-reporter, Attagene RNA transcript; actives raise or lower the signal
Summary of the method: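 Fluorescence of capillary-separated, FAM-labelled reporter cDNA fragments indicates reporter mRNA levels in HepG2 cells exposed to chemicals for 24 h. Transient transfection with cis-regulated units; data fitted in both directions against DMSO.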

[7] = target: Hepatocyte nuclear factor 3-beta (Homo sapiens) (UniProt Q9Y261); test: ATG_FoxA2_CIS: Attagene CIS-FACTORIAL HepG2 Assay for human Forkhead box A2 (FOXA2) (AID 2282942); details: HepG2 cis-reporter transcription factor activity, 24 h; actives raise or lower the signal
Chain of Hepatocyte nuclear factor 3-beta (Homo sapiens) (Q9Y261 whole entry, looked up): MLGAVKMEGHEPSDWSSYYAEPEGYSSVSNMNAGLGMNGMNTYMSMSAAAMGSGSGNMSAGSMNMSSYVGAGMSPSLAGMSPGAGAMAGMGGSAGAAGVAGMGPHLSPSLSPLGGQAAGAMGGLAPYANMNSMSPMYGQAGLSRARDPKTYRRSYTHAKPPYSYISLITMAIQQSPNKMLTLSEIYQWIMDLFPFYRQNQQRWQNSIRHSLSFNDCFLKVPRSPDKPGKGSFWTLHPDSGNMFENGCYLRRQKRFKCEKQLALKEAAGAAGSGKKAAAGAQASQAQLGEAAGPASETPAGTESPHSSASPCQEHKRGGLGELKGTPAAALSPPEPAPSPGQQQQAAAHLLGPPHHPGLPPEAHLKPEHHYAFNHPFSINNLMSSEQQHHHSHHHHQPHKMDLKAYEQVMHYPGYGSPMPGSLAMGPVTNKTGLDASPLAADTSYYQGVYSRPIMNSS
Summary of the method: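 24 h dosing of HepG2 bearing cis-reporter constructs; mRNA readout by RT-PCR/CE fluorescence; bidirectional fit, DMSO baseline.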

[8] = ATG_GATA_CIS: Attagene CIS-FACTORIAL HepG2 Assay for human GATA Binding Protein (AID 2282944); details: HepG2 GATA cis-element reporter, Attagene multiplex mRNA; actives raise or lower the signal
Summary of the method: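 After transfecting HepG2 cells with multiple cis-regulated reporter units, chemicals are dosed for 24 h; isolated RNA undergoes RT-PCR and fluorescent labeling before capillary electrophoresis, with activity expressed against DMSO.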

[9] = ATG_GLI_CIS: Attagene CIS-FACTORIAL HepG2 Assay for human Zinc Finger Protein GLI1 (AID 2282945); details: HepG2, Attagene cis-factorial reporter mRNA, GLI element; actives raise or lower the signal
Summary of the method: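 Transiently transfected HepG2 cells report endogenous transcription factor activity via cis-element-driven reporter units. After 24 h compound exposure, reporter mRNA was measured by RT-PCR with capillary electrophoresis; bidirectional fitting against DMSO baseline.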

[10] = ATG_ISRE_CIS: Attagene CIS-FACTORIAL HepG2 Assay for human Interferon Regulatory Factor 1 (IRF1) binding to an Interferon-Stimulated Response Element (ISRE) (AID 2282948); details: HepG2 ISRE cis-reporter (Attagene), mRNA transcription readout; actives raise or lower the signal
Summary of the method: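 HepG2 cells transiently transfected with multiplexed cis-promoter reporter units; after 24 h compound exposure, reporter mRNA quantified by RT-PCR, FAM labelling, HpaI digestion and capillary electrophoresis. Bidirectional fit versus DMSO baseline.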

[11] = ATG_M_32_CIS: Attagene CIS-FACTORIAL HepG2 Assay for M32 Transcription Factor (Internal Marker) (AID 2282949); details: HepG2 Attagene cis-factorial M32 reporter, mRNA; actives raise or lower the signal;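 further: background control marker of the multiplexed CIS panel rather than a real target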
Summary of the method: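 Internal background marker read-out: RT-PCR/capillary electrophoresis fluorescence of reporter transcripts from transiently transfected HepG2 cells after 24 h chemical exposure. Activity fitted bidirectionally relative to DMSO negative control.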

[12] = ATG_M_06_CIS: Attagene CIS-FACTORIAL HepG2 Assay for M06 Transcription Factor (Internal Marker) (AID 2282950); details: HepG2 Attagene CIS-FACTORIAL M06 internal marker reporter; actives raise or lower the signal
Summary of the method: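 HepG2 liver cells, 24 h exposure. Reporter transcripts from transfected cis-element constructs quantified by RT-PCR/capillary electrophoresis fluorescence. Bidirectional curve fit against DMSO.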

[13] = target: Hepatocyte nuclear factor 6 (Homo sapiens) (UniProt Q9UBC0); test: ATG_HNF6_CIS: Attagene CIS-FACTORIAL HepG2 Assay for human Hepatocyte Nuclear Factor 6 (HNF6) (AID 2282952); details: HepG2 Attagene cis-factorial HNF6 reporter transcription; actives raise or lower the signal
Chain of Hepatocyte nuclear factor 6 (Homo sapiens) (Q9UBC0 whole entry, looked up, the tested form may be a part): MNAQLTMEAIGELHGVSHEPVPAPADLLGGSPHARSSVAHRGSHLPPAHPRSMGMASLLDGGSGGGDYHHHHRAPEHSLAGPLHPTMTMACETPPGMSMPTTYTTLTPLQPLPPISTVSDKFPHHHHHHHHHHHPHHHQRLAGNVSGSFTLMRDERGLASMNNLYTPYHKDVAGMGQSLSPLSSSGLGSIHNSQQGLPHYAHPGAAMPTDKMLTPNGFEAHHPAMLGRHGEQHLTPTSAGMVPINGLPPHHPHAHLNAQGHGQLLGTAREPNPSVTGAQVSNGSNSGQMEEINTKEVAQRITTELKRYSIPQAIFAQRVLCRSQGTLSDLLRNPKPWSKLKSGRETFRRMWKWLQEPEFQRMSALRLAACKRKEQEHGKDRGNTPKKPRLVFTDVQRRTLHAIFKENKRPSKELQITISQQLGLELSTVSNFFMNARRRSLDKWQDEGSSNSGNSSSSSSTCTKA
Summary of the method: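 Reporter mRNA induction or loss in HepG2 after 24 h exposure; transient cis-MRTU transfection; fragments quantified by capillary electrophoresis; bidirectional analysis, DMSO as negative control.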

[14] = ATG_MRE_CIS: Attagene CIS-FACTORIAL HepG2 Assay for human Metal Responsive Element (MRE) (AID 2282954); details: HepG2 MRE cis-reporter transcription, Attagene multiplex; actives raise or lower the signal
Summary of the method: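 Fluorescent reporter fragments separated by capillary electrophoresis give mRNA induction for the MRE unit after 24 h treatment of transfected HepG2 cells. Endogenous transcription-factor activity is read; DMSO serves as negative control and baseline.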

[15] = ATG_Ets_CIS: Attagene CIS-FACTORIAL HepG2 Assay for human Erythroblast Transformation Specific (ETS) (AID 2282941); details: HepG2 ETS cis-reporter transcription, actives raise or lower the signal
Summary of the method: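 HepG2 cells transiently transfected with cis-promoter reporter transcription units were dosed for 24 h; reporter mRNA was measured by RT-PCR, 6-FAM primer extension, HpaI digestion and capillary electrophoresis, with bidirectional fitting against DMSO baseline.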

[16] = ATG_FoxO_CIS: Attagene CIS-FACTORIAL HepG2 Assay for human Forkhead box O (FoxO) (AID 2282943); details: HepG2 Attagene cis-reporter, FoxO element, mRNA; actives raise or lower the signal
Summary of the method: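 HepG2 cells transiently transfected with cis-element-driven reporter units report endogenous FoxO activity. After 24 h chemical exposure, reporter mRNA quantified by RT-PCR, fluorescent labeling, HpaI digestion and capillary electrophoresis; bidirectional fit versus DMSO.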

[17] = target: Bile acid receptor (Homo sapiens) (UniProt Q96RI1); test: ATG_IR1_CIS: Attagene CIS-FACTORIAL HepG2 Assay for human Nuclear Receptor Subfamily 1 Group H Member 4 (NR1H4), IR1 submotif (AID 2282946); details: IR1 reporter transcription, actives raise or lower the signal
Chain of Bile acid receptor (Homo sapiens) (Q96RI1 whole entry, looked up): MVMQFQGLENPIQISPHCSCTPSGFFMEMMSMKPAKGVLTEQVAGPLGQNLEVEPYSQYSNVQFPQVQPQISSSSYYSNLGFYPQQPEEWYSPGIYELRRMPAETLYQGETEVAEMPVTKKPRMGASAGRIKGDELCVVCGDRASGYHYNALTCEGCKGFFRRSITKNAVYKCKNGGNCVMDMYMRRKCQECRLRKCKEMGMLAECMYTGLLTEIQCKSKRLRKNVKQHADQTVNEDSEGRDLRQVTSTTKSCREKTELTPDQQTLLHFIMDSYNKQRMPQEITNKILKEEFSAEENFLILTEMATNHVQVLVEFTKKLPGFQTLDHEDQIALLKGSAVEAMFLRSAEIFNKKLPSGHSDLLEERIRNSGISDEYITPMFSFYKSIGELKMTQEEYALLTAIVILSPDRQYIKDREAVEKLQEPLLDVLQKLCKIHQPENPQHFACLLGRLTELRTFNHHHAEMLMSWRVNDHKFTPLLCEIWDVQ
Summary of the method: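 HepG2 cells transiently transfected with multiple cis-promoter-driven reporter units to measure endogenous transcription factor activity; 24 h exposure. Reporter mRNA read by RT-PCR, FAM labelling, HpaI digestion and capillary electrophoresis. Bidirectional fit versus DMSO.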

[18] = target: Heat shock factor protein 1 (Homo sapiens) (UniProt Q00613); test: ATG_HSE_CIS: Attagene CIS-FACTORIAL HepG2 Assay for human Heat Shock Transcription Factor 1 (HSE) (AID 2282953); details: HepG2 HSE cis-reporter, Attagene RNA transcription; actives raise or lower the signal
Chain of Heat shock factor protein 1 (Homo sapiens) (Q00613 whole entry, looked up, the tested form may be a part): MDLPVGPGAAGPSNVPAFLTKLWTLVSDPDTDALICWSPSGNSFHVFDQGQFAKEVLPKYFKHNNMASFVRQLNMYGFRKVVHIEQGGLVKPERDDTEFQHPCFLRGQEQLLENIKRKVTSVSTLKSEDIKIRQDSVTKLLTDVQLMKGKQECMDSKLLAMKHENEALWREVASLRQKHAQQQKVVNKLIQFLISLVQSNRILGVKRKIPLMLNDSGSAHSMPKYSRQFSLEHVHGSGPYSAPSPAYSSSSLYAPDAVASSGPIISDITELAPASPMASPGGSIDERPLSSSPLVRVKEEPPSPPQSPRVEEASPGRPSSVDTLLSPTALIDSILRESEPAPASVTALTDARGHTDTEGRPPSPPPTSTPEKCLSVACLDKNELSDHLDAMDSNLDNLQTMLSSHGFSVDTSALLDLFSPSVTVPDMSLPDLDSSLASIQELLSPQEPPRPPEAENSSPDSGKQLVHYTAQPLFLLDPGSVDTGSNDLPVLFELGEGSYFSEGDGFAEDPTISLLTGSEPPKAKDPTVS
Summary of the method: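 Endogenous transcription factor activity captured via cis-promoter reporter units transfected into HepG2; treatment lasted 24 h. Fluorescence intensity of reporter fragments analysed with bidirectional curve fitting, DMSO baseline.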

[19] = ATG_GRE_CIS: Attagene CIS-FACTORIAL HepG2 Assay for human Glucocorticoid Response Elements (GRE) (AID 2282947); details: HepG2 GRE cis-reporter, Attagene multiplex mRNA; actives raise or lower the signal
Summary of the method: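 Endogenous transcription factor activity is read through cis-element reporter constructs transiently transfected into HepG2 cells. After 24 h treatment, labelled RT-PCR products are resolved by capillary electrophoresis; DMSO sets baseline for bidirectional curve fitting.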

[20] = target: Hypoxia-inducible factor 1-alpha (Homo sapiens) (UniProt Q16665); test: ATG_HIF1a_CIS: Attagene CIS-FACTORIAL HepG2 Assay for human Hypoxia Inducible Factor 1 (HIF1A) (AID 2282951); details: HepG2 Attagene cis-factorial HIF1a reporter transcription; actives raise or lower the signal
Chain of Hypoxia-inducible factor 1-alpha (Homo sapiens) (Q16665 whole entry, looked up): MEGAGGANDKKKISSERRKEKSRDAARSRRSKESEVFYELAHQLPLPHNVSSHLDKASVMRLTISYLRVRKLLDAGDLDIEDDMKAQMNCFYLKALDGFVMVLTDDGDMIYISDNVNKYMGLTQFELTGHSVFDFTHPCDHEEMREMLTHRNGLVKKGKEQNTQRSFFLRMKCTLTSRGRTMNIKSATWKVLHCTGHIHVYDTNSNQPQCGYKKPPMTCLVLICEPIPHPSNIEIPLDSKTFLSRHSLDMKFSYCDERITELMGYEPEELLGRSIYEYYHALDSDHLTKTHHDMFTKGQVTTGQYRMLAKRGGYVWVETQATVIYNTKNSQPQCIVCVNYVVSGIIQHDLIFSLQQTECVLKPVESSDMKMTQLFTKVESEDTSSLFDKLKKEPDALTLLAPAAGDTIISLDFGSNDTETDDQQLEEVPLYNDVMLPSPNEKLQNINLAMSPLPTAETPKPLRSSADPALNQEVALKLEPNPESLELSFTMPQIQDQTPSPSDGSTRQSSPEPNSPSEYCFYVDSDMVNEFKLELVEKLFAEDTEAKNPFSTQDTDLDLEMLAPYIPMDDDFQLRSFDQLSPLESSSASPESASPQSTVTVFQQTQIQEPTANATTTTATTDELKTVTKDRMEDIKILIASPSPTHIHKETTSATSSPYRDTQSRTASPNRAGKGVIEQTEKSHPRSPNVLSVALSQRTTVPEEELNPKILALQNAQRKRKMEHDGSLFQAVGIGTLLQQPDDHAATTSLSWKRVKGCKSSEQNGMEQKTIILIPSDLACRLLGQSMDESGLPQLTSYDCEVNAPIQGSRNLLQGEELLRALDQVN
Summary of the method: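 After 24 h chemical exposure of reporter-transfected HepG2 cells, reporter cDNA was PCR-amplified, labelled by 6-FAM primer extension (2 min 95 C, 20 s 68 C, 10 min 72 C), HpaI-cut (2 h, 37 C) and analysed by CE.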

Measured: AC50

Cc1cccc(C)c1O
not listed: [15] | [16] | [17] | [18] | [19] | [20]
inactive: all other assays above

Nc1ccc(S(=O)(=O)c2ccc(N)cc2)cc1
active: [6] 100 µM
not listed: [2] | [19] | [20]
inactive: all other assays above

CC(CO)OC(C)CO (stereo unspecified) (tested in a mixture with another compound)
not listed: [2] | [18] | [20]
inactive: all other assays above

CC(C)(C)c1cc(O)c(C(C)(C)C)cc1O
active: [4] 31.1 µM | [6] 31 µM | [9] 114 µM | [10] 114 µM | [11] 40.6 µM | [18] 64.3 µM | [14] 39.2 µM
not listed: [2] | [17] | [20]
inactive: all other assays above

Cc1ccc2ncccc2c1
not listed: [15] | [17] | [18]
inactive: all other assays above

C=CCc1ccc(O)c(OC)c1
not listed: [15] | [16] | [17] | [19]
inactive: all other assays above

Oc1ccc2ccccc2c1N=Nc1ccccc1
active: [6] 4.52 µM | [7] 0.14 µM | [20] 1.24 µM | [14] 2.47 µM
not listed: [15] | [19]
inactive: all other assays above

CCNc1cccc(C)c1
not listed: [16] | [17] | [18] | [19] | [20]
inactive: all other assays above
